The panel holds about 83,000 compounds, 20% with a hit somewhere; the sample as a whole holds those more often.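 Plates (96-well) were seeded with cells, treated with compound at one concentration, and incubated for 48 hours before percent growth was determined.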 Unmarked numbers belong to inactive results. The source made the active and inactive calls. The calls were made as follows: active = growth percent below 10; inactive = the rest.

Here are results for nine molecules from PubChem BioAssay (NCI).

Test systems include SR leukemia; RPMI-8226 leukemia; OVCAR-8 ovarian; OVCAR-5 ovarian; OVCAR-4 ovarian; SK-OV-3 ovarian; OVCAR-3 ovarian; HS 578T breast; NCI/ADR-RES ovarian; T-47D breast; BT-549 breast; MDA-MB-435 melanoma; SW-620 colon; MCF7 breast; HCT-116 colon; HCC-2998 colon; KM12 colon; IGROV1 ovarian.
Experiment in all cases: NCI-60 one-dose screen, 48 h (100 = growth as untreated, 0 = no growth, -100 = all killed)
Conditions in all cases: 10 µM unless noted

For the molecule `O=C(N/N=C/c1coc2ccccc2c1=O)c1cc2oc(-c3ccccc3)cc2[nH]1`, the growth is 87.7% in the experiment on SR leukemia; 67% with RPMI-8226 leukemia; 110% with OVCAR-8 ovarian; 106% with OVCAR-5 ovarian; 98.7% in the experiment with OVCAR-4 ovarian; 102% in the experiment with SK-OV-3 ovarian. The growth in the experiment with OVCAR-3 ovarian is 99.8%; with HS 578T breast, 107%; with NCI/ADR-RES ovarian, 118%; with T-47D breast, 84.7%; in the experiment on BT-549 breast, 77.2%; in the experiment with MDA-MB-435 melanoma, 100%. The growth in the experiment with SW-620 colon was 102%; in the experiment with MCF7 breast, 97.2%; in the experiment with HCT-116 colon, 96.5%; with HCC-2998 colon, 98.8%; in the experiment with KM12 colon, 101%.
Take `O=C1N/C(=N\c2nnc(-c3ccc(O)cc3)s2)S/C1=C\c1ccccc1O`: the growth is 99.4% in the experiment on SR leukemia; 101% in the experiment on RPMI-8226 leukemia; 96.8% in the experiment on OVCAR-8 ovarian; 93.7% with OVCAR-5 ovarian; 88.2% in the experiment on OVCAR-4 ovarian; 112% with SK-OV-3 ovarian. Further, the growth was 93.2% in the experiment with OVCAR-3 ovarian; 90.3% in the experiment on HS 578T breast; 97.8% in the experiment on NCI/ADR-RES ovarian; 97.9% in the experiment on T-47D breast; 97% with BT-549 breast; 94.4% in the experiment with MDA-MB-435 melanoma. Further, the growth is 96.1% in the experiment with SW-620 colon; 88.4% in the experiment with MCF7 breast; 91.7% with HCT-116 colon; 106% in the experiment with HCC-2998 colon; 96.7% in the experiment on KM12 colon.
Take `O=C1c2ccccc2CCc2ccccc21`: the growth with SR leukemia is 104%; in the experiment on RPMI-8226 leukemia, 108%; in the experiment with OVCAR-8 ovarian, 99.3%; with OVCAR-5 ovarian, 93.7%; in the experiment on OVCAR-4 ovarian it was 104%; in the experiment with IGROV1 ovarian, 93%. Also, the growth in the experiment on OVCAR-3 ovarian was 103%; in the experiment with HS 578T breast it was 105%; in the experiment on NCI/ADR-RES ovarian, 101%; in the experiment with BT-549 breast, 99%; in the experiment with MDA-MB-435 melanoma, 100%; with SW-620 colon, 99.3%. Also, the growth with MCF7 breast is 94.9%; in the experiment on HCT-116 colon it was 98.2%; in the experiment on HCC-2998 colon, 97.5%; in the experiment with KM12 colon, 102%.
For the molecule `O=C1/C(=C\c2cn(-c3nc(N4CCOCC4)nc(N4CCOCC4)n3)c3ccccc23)c2ccccc2N1c1c(Cl)cccc1Cl`, the growth with SR leukemia was 27.4%; in the experiment on RPMI-8226 leukemia it was 60.1%; in the experiment with OVCAR-8 ovarian, 76.1%; in the experiment on OVCAR-5 ovarian, 52.1%; in the experiment on OVCAR-4 ovarian it was 65.1%; in the experiment on SK-OV-3 ovarian, 7.66% (active). Also, the growth was 69.6% with OVCAR-3 ovarian; 27.9% in the experiment on HS 578T breast; 72.4% in the experiment with NCI/ADR-RES ovarian; 45.5% with T-47D breast; 39.1% in the experiment with BT-549 breast; 83.5% with MDA-MB-435 melanoma. In addition, the growth in the experiment on SW-620 colon was 84.5%; in the experiment on MCF7 breast it was 50.6%; in the experiment on HCT-116 colon, 71.6%; in the experiment on HCC-2998 colon, 75.5%; with KM12 colon it was 88.5%.
`N=C(N)N=Nc1ccc(NN=C(N)N)cc1`: the growth in the experiment on SR leukemia is 108%; in the experiment with RPMI-8226 leukemia it was 95.8%; in the experiment on OVCAR-8 ovarian, 94.4%; with OVCAR-5 ovarian it was 78.7%; in the experiment on OVCAR-4 ovarian, 100%; with SK-OV-3 ovarian, 24%. The growth with OVCAR-3 ovarian is 108%; with NCI/ADR-RES ovarian, 110%; in the experiment with T-47D breast it was 97.3%; in the experiment with BT-549 breast it was 88.9%; with MDA-MB-435 melanoma, 109%; in the experiment on SW-620 colon, 38.3%. The growth with MCF7 breast was 90.9%; with HCT-116 colon, 85.9%; in the experiment on HCC-2998 colon it was 86.6%; in the experiment on KM12 colon, 43.8%.
`COC1=CC(c2ccc[nH]2)=N/C1=C\c1[nH]c(C)c(C(=O)CCCCC(=O)NC(C)(C)C)c1C`: the growth is 83.4% in the experiment with SR leukemia; 35.4% in the experiment with RPMI-8226 leukemia; 28.2% in the experiment with OVCAR-8 ovarian; 48.3% with OVCAR-5 ovarian; 39.6% in the experiment with OVCAR-4 ovarian; 102% in the experiment with SK-OV-3 ovarian. For the same molecule, the growth in the experiment on OVCAR-3 ovarian is 18.4%; in the experiment with NCI/ADR-RES ovarian, 30.1%; with T-47D breast, 40.1%; in the experiment on BT-549 breast, -11.2% (active); with MDA-MB-435 melanoma it was 7.73% (active); with MCF7 breast it was -15.1% (active). Further, the figures for the growth in the experiment with HCC-2998 colon and in the experiment on KM12 colon were 30.5% and 20.5%, respectively.
For the molecule `O=C1C(=O)c2ccccc2C(O)=C1CCCc1ccc(Oc2ccccc2)cc1`, the growth with SR leukemia was 94.5%; in the experiment on RPMI-8226 leukemia, 22.3%; in the experiment on OVCAR-8 ovarian, 72.7%; in the experiment with OVCAR-5 ovarian, 110%; in the experiment with OVCAR-4 ovarian, 59.6%; in the experiment with SK-OV-3 ovarian it was 74.7%. In addition, the growth with OVCAR-3 ovarian is 49.4%; with HS 578T breast, 95.7%; in the experiment with NCI/ADR-RES ovarian it was 91.6%; in the experiment on BT-549 breast, 60.9%; in the experiment on MDA-MB-435 melanoma it was 45.4%; in the experiment with SW-620 colon it was 39.9%. In addition, the growth in the experiment on MCF7 breast was 83.3%; in the experiment on HCT-116 colon, 22.1%; in the experiment on HCC-2998 colon, 103%; in the experiment on KM12 colon, 67.3%.
Turning to `COc1cc(/C(=C2/O[C@@H]([C@H]3COC(C)(C)O3)[C@H]3OC(C)(C)O[C@@H]23)c2ccc3c(c2)OCO3)cc(OC)c1OC`, the growth with SR leukemia is 80.9%; in the experiment with RPMI-8226 leukemia, 73.7%; in the experiment with OVCAR-8 ovarian, 4.49% (active); in the experiment with OVCAR-5 ovarian, 59.2%; with OVCAR-4 ovarian, 58.1%; with SK-OV-3 ovarian, 63.1%. Further, the growth is 74.8% in the experiment with OVCAR-3 ovarian; 44.4% with NCI/ADR-RES ovarian; 55.9% in the experiment with T-47D breast; 79.5% with BT-549 breast; 73.3% with MDA-MB-435 melanoma; 44.5% in the experiment on MCF7 breast. In addition, the results for the growth in the experiment on HCT-116 colon and in the experiment on KM12 colon were 9.6% (active) and 63.6%, respectively.
As to `COc1cccc(Cn2cc3c(c2)-c2oncc2CC3)c1`, the growth in the experiment on SR leukemia was 13.8%; in the experiment with RPMI-8226 leukemia, 37.6%; in the experiment on OVCAR-8 ovarian, 32.3%; in the experiment with OVCAR-5 ovarian, 42.6%; in the experiment on OVCAR-4 ovarian, 50.9%; in the experiment on SK-OV-3 ovarian, 1.4% (active). Besides, the growth with OVCAR-3 ovarian is -30.4% (active); in the experiment on HS 578T breast, 8.85% (active); in the experiment with NCI/ADR-RES ovarian, 6.75% (active); in the experiment on T-47D breast, 65.2%; in the experiment on BT-549 breast, 66%; in the experiment with MDA-MB-435 melanoma, -47% (active). Besides, the growth was 26.4% with SW-620 colon; 18.4% in the experiment on MCF7 breast; 8.74% (active) with HCT-116 colon; -32.4% (active) with HCC-2998 colon; 5.03% (active) with KM12 colon.
